Measured values reported in PubChem BioAssay AID689 (Sanford-Burnham Center for Chemical Genomics, 2007).
The whole screen tested about 62,000 compounds, of which about 80 (0.1%) were called active. The rule behind the calls is not given here. Only a sample is shown. Results with a measured potency or affinity are listed apart.

target: Ephrin type-A receptor 4 (Mus musculus) (UniProt Q03137); assay: inhibitors of EphA4 binding to KYL peptide, primary screen, biochemical, colorimetric, mouse EphA4 (AID 689); settings: EphA4-AP binding to KYL peptide, pNPP A405, at 10 µM, stronger effect = higher value
Sequence (Q03137 whole entry, looked up): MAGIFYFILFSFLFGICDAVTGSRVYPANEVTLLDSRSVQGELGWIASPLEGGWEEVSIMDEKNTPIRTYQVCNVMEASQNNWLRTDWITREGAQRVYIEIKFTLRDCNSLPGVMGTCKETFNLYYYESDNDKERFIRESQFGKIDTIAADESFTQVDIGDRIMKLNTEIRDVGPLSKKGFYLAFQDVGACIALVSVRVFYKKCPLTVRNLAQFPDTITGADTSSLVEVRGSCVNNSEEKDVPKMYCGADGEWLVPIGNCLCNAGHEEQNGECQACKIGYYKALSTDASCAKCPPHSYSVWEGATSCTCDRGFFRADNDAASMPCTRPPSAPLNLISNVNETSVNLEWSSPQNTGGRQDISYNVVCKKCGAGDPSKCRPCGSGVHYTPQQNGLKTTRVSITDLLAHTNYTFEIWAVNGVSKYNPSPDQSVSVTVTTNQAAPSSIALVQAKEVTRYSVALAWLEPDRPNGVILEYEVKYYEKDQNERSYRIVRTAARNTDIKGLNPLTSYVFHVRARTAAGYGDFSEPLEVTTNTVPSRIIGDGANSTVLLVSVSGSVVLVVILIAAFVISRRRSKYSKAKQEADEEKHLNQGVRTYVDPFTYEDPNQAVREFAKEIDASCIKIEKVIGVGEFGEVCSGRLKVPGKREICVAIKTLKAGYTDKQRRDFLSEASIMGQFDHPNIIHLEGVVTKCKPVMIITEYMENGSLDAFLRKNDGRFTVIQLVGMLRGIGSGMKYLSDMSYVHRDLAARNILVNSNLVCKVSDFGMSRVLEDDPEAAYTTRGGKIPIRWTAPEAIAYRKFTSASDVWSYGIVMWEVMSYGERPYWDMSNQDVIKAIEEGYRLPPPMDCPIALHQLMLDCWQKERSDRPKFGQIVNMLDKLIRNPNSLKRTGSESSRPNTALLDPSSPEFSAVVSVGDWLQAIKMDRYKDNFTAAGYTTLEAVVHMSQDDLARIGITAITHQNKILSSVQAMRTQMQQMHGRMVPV

inhibition, inactive:
COc1cc2[nH]c3c(N4CCC(C(N)=O)CC4)ncnc3c2cc1OC -14.4%, CSc1nc(N(C)CCO)c2sc3nc(-c4ccco4)c4c(c3c2n1)CCC4 46.9%, CCSc1ncnc2c1sc1nc(-c3ccco3)c3c(c12)CC(C)(C)OC3 -1.2%, CSc1nc(N2CCN(CCO)CC2)c2sc3nc(-c4ccco4)c4c(c3c2n1)CCC4 -2.2%, CSc1nc(NCc2ccco2)c2sc3nc(C(C)C)c4c(c3c2n1)CC(C)(C)OC4 -8.5%, COC(=O)c1c(C)oc2ccc(OCc3ccccc3Br)cc12 -1.2% [this sample at 5 µg/mL], CC1CCN(c2cc(N3CCOCC3)c([N+](=O)[O-])cc2F)CC1 17.1%, c1ccc(-c2nc(-n3nc4ccccc4n3)nc3ccccc23)cc1 -3.4%, CCCCCn1c2nc3ccccc3nc2c2c(=O)n(CC(C)C)cnc21 -9.1%, Cn1nc(-c2ccccc2)c2nc3ccccc3nc21 45.4%, CCCCn1c2nc3ccccc3nc2c2c(=O)n(CCC)cnc21 -2.2%, CCCn1nc(NS(=O)(=O)c2ccccc2)c2cc3ccccc3nc21 -10.6%, CCCCn1c2nc3ccccc3nc2c2c(=O)n(C(C)CC)cnc21 (configuration not stated) 0.6%, CCCCCn1c(N)c(C#N)c2nc3ccccc3nc21 0.7%, CCCn1cnc2c(c1=O)c1nc3ccccc3nc1n2CCc1ccccc1 -9.5%, COc1cc(NC(=O)c2cnn3c2NC(c2ccc(Br)cc2)CC3C(F)(F)F)cc(OC)c1OC (configuration not stated) -4.6% [this sample at 5 µg/mL], COc1ccc(-c2c(C(C)=O)c(C)nc3sc4c(c23)NC(c2ccccc2)NC4=O)cc1 (configuration not stated) -23.5%, CC1(C)CC(=O)C2=C(C1)N(Cc1ccco1)C(=O)NC2(C(F)(F)F)C(F)(F)F -8.1%, Oc1ccc(N2CCN(c3ncnc4sc5c(c34)CCC5)CC2)cc1 -17.1%, COc1ccccc1CNC(=O)c1oc2ccc(S(=O)(=O)N3CCCC3)cc2c1C 2.1%, Cc1[nH]n(CCC#N)c(=O)c1CC(=O)N1CCN(c2ccccc2)CC1 -10.6%, O=C(Nc1ccc2nn(-c3ccccc3)nc2c1)c1ccc(Cl)c([N+](=O)[O-])c1 -18.3% [this sample at 5 µg/mL], CCOC(=O)C(C)(C)C(=O)C(C)(C)C(O)c1ccccn1 (configuration not stated) -7.7%, CC(C)Cn1c(N)c(C(=O)CSc2nnnn2C)c(=O)n(C)c1=O -12%, Cc1cc2ccccc2n1CCNC(=O)C1CCCC1 0.5%, Cc1ccc(S(=O)(=O)NCCn2c(C)cc3ccccc32)cc1 13.5%, CCOc1ccc(NS(=O)(=O)c2ccc(OC)c(C)c2)cc1 -20.6%, O=C(Nc1nc(-c2ccccc2)c(-c2ccccc2)s1)c1ccc(S(=O)(=O)N2CCCC2)cc1 8.7% [this sample at 5 µg/mL], Cc1ocnc1C(=O)Nc1ccc(Cl)cc1 -10.1%, CC(=O)C12c3ccccc3C(c3ccccc31)C1C(=O)NC(=O)C12 (configuration not stated) -14.2% [this sample at 5 µg/mL], CCOc1ccc(N(CC(=O)Nc2ccc(Br)cc2)S(=O)(=O)c2ccc(SC)cc2)cc1 -3.8% [this sample at 5 µg/mL], Cc1cc(C)n2nc(SC3CCCCN(C(=O)c4ccc(F)cc4)C3=O)nc2n1 (configuration not stated) -9.7%, c1ccc(-c2cn3nc4c(nc3n2)CCCC4)cc1 5.2%, Cc1nn2cc(-c3ccccc3)nc2s1 -24.1%, Cc1cc(=O)[nH]c(SCCOc2ccccc2C)n1 -0.8% [this sample at 5 µg/mL], CC1CC(C)CN(C(=O)CSc2nnc(-c3ccc(F)cc3)o2)C1 (configuration not stated) 8.1%, Cc1ccc(NC(=O)/C(=C\c2ccc([N+](=O)[O-])cc2)NC(=O)c2ccccc2)cc1 -12.9%, Cc1ccc(C(=O)N/C(=C\c2ccc([N+](=O)[O-])cc2)C(=O)NCCc2ccccc2)cc1 1.8%, COc1ccc(NC(=O)/C=C/c2ccccc2Cl)c([N+](=O)[O-])c1 -10.9% [this sample at 5 µg/mL], CC1=N/C(=C\c2ccc([N+](=O)[O-])cc2)C(=O)N1c1ccc(Br)c(C)c1 40.9%, CC1=N/C(=C\c2ccc([N+](=O)[O-])cc2)C(=O)N1c1ccc(Cl)cc1 22.2%, O=C(COc1ccccc1)Nc1ccc(S(=O)(=O)N2CCOCC2)cc1 5.4%, C=C(C)Cn1c(COc2ccccc2)nnc1SCC(=O)O 1.1%, O=C(/C(=C/c1ccccc1[N+](=O)[O-])c1nc2ccccc2[nH]1)c1ccccc1 9% [this sample at 5 µg/mL], CN1C(=O)C(=Cc2ccc(-c3ccc(Cl)c(C(=O)O)c3)o2)C(=O)N(C)C1=O 12.8% [this sample at 5 µg/mL], Cc1ccc(N2C(=O)/C(=C\c3ccc(-c4ccc(Cl)c(C(=O)O)c4)o3)C(=O)NC2=S)cc1 -13.7% [this sample at 5 µg/mL], O=C1NC(=O)N(c2ccc(Cl)cc2)C(=O)/C1=C/c1ccc(-c2ccc(Cl)c(C(=O)O)c2)o1 -6.4% [this sample at 5 µg/mL], CCOC(=O)c1cc(-c2ccc(C=C3C(=O)N(C)C(=O)N(C)C3=O)o2)ccc1Cl 11% [this sample at 5 µg/mL], COc1ccc(/C=C/C(=O)Nc2cccc([N+](=O)[O-])c2)cc1Br 1.9% [this sample at 5 µg/mL], COC(=O)c1cccc(NC(=O)COC(=O)CSc2nc(C)cc(C)n2)c1 -9.9%, Cn1c(SCCOc2ccc(Cl)cc2)nnc1-c1ccncc1 13%, Cc1ccc(CNc2oc(C)nc2C#N)cc1 -0.9%
